# From PubChem BioAssay
# Hits are enriched below; roughly 1.9% of the tested compounds scored in any of these assays.
# FUS suppressor: rescues growth of FUS-expressing yeast; S. cerevisiae FUS-expressing, growth rescue, OD600, 24 h; Potency, µM (highest dose often 76.6 µM), hits mostly activators; actives 0.24% (n = 390,000);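 further: potency means the concentration at half of the fitted maximal effect; plate controls were DMSO vehicle for no effect and reference control for full effect; nearly all actives have a fitted effect of over 55% in size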
#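 Cultures pregrown in 2.5% raffinose medium are shifted to minimal medium containing 2% galactose to express toxic FUS. Compounds are tested at several concentrations. After 24hr at 30C, growth is quantified at 600 nm absorbance.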
# aSyn rescue: rescues yeast growth from alpha-synuclein toxicity; Yeast expressing alpha-synuclein, growth rescue, BacTiter-Glo, 24 h; Potency, µM (series often up to 46.1 µM), for inactives: top-dose growth rescue (activation), most hits filed as activators; actives 0.14% (n = 370,000); further: potency means the concentration at half of the fitted maximal effect; % of control where 0% means no effect; nearly all actives have a fitted effect of over 65% in size
#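 Readout is rescue of growth in alpha-synuclein-expressing yeast, so inhibitors of toxicity appear as activators. Growth after 24 hr at 30 deg C in galactose medium is quantified by luminescence.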
# PTHR1 agonist: agonists of human PTHR1 parathyroid hormone receptor; Q03431; HEK293 GP2 PTHR1 cells, GloSensor cAMP luminescence, 1 h; Potency, µM (top dose mostly 115 µM), inactives show top-dose activation, actives largely listed as activators; actives 0.075% (n = 410,000); further: potency means the concentration at half of the fitted maximal effect; nearly all actives have a fitted effect of over 55% in size
# Target sequence (Q03431 whole entry, looked up): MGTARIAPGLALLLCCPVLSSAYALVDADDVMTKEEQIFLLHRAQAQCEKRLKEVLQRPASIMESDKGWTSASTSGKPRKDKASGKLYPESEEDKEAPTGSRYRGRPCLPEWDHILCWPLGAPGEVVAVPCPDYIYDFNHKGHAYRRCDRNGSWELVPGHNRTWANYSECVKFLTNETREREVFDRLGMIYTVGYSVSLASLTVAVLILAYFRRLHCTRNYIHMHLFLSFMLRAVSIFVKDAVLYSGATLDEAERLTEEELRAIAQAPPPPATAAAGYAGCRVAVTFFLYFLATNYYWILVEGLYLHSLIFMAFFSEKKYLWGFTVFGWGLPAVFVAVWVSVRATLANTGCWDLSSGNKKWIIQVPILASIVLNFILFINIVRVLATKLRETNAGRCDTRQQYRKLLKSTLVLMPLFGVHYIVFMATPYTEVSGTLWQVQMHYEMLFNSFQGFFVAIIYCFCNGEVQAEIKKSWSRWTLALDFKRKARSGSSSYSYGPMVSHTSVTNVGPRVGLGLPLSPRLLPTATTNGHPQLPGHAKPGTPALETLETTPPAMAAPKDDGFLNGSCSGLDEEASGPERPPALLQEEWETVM
#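 HEK-293-derived GP2 cells expressing PTHR1 and a GloSensor cAMP reporter, 3,000/well, plated overnight, given luciferin plus IBMX (each 0.5 mM as added) for 1 h at 37 °C, then compound for 1 h at 37 °C. Luminescence was read after 15 min at room temperature.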
# LDHA block: LDHA (human) enzyme inhibition | purified LDHA, NADH/diaphorase-resazurin fluorescence; active compounds read low | actives 0.15% (n = 480,000) | activity change, % (values are at about 110 or 230 µM); in the data active means activity change below about -30%; inconclusive means mostly about -25% to -30%;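 further: plate controls were DMSO wells for no effect and wells without enzyme for full effect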
#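 Human LDH5 at 2 nM final in Tris HCl pH 7.4 with 0.06 mM NADH and 0.2 mM pyruvate, reacted 5 minutes at room temperature. Remaining NADH coupled via diaphorase/resazurin; resorufin fluorescence read at 0 and 20 minutes, normalized to enzyme-free and DMSO wells.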
# TDP-43 yeast inh: rescues yeast growth from TDP-43 toxicity; actives 1.8% (n = 410,000); Potency, µM (titrated, usually from 46.1 µM), without a hit: at the highest dose growth rescue (activation), actives largely listed as activators; TDP-43 expressing yeast growth rescue, BacTiter-Glo, 24 h; AID 652104; further: potency means the concentration at half of the fitted maximal effect; % of control where 0% means no effect; nearly all actives have a fitted effect of over 50% in size
#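 Growth rescue of TDP-43-toxic yeast measured as ATP luminescence (BacTiter-Glo). Cells grown to mid-log in raffinose, induced in galactose at OD600=0.02, exposed to compound 24 hr at 30 deg C.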
# Abeta rescue: restores growth of yeast expressing A-beta42 peptide; yeast expressing A-beta42, growth rescue, OD600, 48 h; response scale: 0% DMSO, 100% iron-clioquinol control; Potency, µM (doses to about 46.1 µM), usual class: activators; actives 0.063% (n = 410,000); further: potency means the concentration at half of the fitted maximal effect; nearly all actives have a fitted effect of over 55% in size
#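 Yeast growth medium received pinned compounds, then yeast cells expressing toxic A-beta were added; plates incubated at 30 C for 48 hr. Growth read as absorbance at 600 nm, normalized to DMSO and equimolar FeCl3 plus clioquinol controls.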
# * = called active by the depositor; i = inactive; ? = inconclusive; . = not tested or not shown; ! = a repeat was not active; [ ] = another dose, or the depositor's remark. Unless noted, the call rests on the fitted dose curve; in most records, active means well fitted curve in the direction sought with a large enough effect; inconclusive means small, poorly fitted or top-dose-only effect, or another doubt; inactive means no such curve, though single readings can be large; an effect the other way counts as inactive or inconclusive.
SMILES,FUS suppressor,aSyn rescue,PTHR1 agonist,LDHA block,TDP-43 yeast inh,Abeta rescue
N/C(=N\OC(=O)c1cnn(-c2ccccc2)c1C(F)(F)F)c1cc(C(F)(F)F)cc(C(F)(F)F)c1,i,0%,-25%,-2,-9%,i
Cc1oc(-c2ccccc2F)nc1CSCC(=O)N1CCN(c2ccccc2)CC1,i,.,-15%,-1,32µM*,i
CCOC(=O)N1CCN(C(=O)[C@H](C)NC(=O)c2cc3c(OC)cc(OC)cc3n2C)CC1,.,.,.,11,.,.
CCCCSc1nc2c(c(C(F)(F)F)c1C#N)CCC2,i,0%,-6%[57.5 µM],-2,?,i
O=C(Nc1nnc(-c2ccc3c(c2)CCCC3)o1)c1c(F)cccc1F,i,-3%,-9%,-6,24%,i
O=[N+]([O-])c1ccc(/C=N/Nc2nc(-c3ccccc3)c3cc(Br)ccc3n2)o1,i,-7%,-57%,-7,11µM*,i
O=C(c1ccco1)N1CCN(C(=O)c2cc(-c3ccccc3)nc3ccccc23)CC1,i,-2%,21%,-12,-3%,i
O=C(CSC1=NS(=O)(=O)c2ccccc21)Nc1ccccc1,i,?,-39%,0,35µM*,i
CC(C)CC(NC(=O)CSc1ccccc1)C(=O)N(C)C (stereo not given),.,.,.,-4,.,.
O=c1oc2ccc(Br)cc2cc1-c1nc(-c2cccs2)no1,.,.,.,2,.,.
O=C(Nc1cccc(OC(=O)c2ccc(Br)o2)c1)c1ccccc1,i,-7%,i,-3,22µM*,i
CC(C)(CC(=O)O)CC(=O)Nc1ccccc1,.,.,.,-18,.,.
CCOC(=O)c1ccc(C(=O)OCC)c(NC(=S)Nc2ccc([N+](=O)[O-])cc2OC)c1,i,-16%,-34%,-3,18µM*,i
COc1ccccc1C(=O)N1CCN(c2nc3cc(C)cc(C)c3cc2C#N)CC1,i,26%,i,1,11µM*,i
CC(C)(C)c1ccc(C(=O)N2CCC2(C)C(=O)Nc2cccc3ccccc23)cc1 (stereo not given),?,12%,-20%,-4,1%,i
CC(=O)Nc1ccc(C(=O)OCC(=O)c2ccc(S(=O)(=O)N3CCCCC3)cc2)cc1,7.9µM*,-4%,i,1,0%,i
C[C@@]12C(=O)Nc3ccc(Cl)cc3C(=O)N1[C@H]1c3cc(Br)ccc3OC[C@@H]1[C@@H]2c1ccccc1,28µM*,10%,-9%,2,10%,i
COC(=O)Cn1c(Br)nc2c1c(=O)[nH]c(=O)n2C,.,.,.,-12,.,.
COc1cc(OC)nc(-n2ncc(Br)c(Br)c2=O)n1,i,9%,-30%,0,11µM*,i
Cc1nnc2sc(-c3csc4c3CCCC4)nn12,?,-3%,-34%[57.5 µM],7,13µM*,i
Cc1ccc(O)c(N=NC2=C(O)CC(C)(C)CC2=O)c1,.,7.1µM*,-3%,12,12%,?
Cc1cccc(C(=O)Nc2ccc(NC(=O)c3ccco3)cc2O)c1,.,.,.,5,.,.
CCn1c2ccccc2c2nnc(SCc3ccccc3)nc21,i,-18%,-56%,1,25µM*,i
CCCCOc1ccc(C(N)=O)cc1,.,3%,.,2,.,.
C=CCNC(=S)Nc1cc(C(F)(F)F)cc(C(F)(F)F)c1,.,.,.,3,.,.
Cn1nnc(NC(=S)NC(=O)c2cccc3ccccc23)n1,i,-9%,i,-3,9%,11µM*
CCCCn1nnc(NC(=S)NC(=O)c2cccs2)n1,.,-15%,-9%,1,35µM*,i
